Where “and” joins values, the source holds several entries; their conditions need not be identical. Equal values may be shown once. Screen size: about 360,000 compounds; about 11,000 (3.1%) were called active. Rule as the data show it: active = activity change below about -30%; inactive = the rest. The full list was thinned out, with actives kept by preference.
Target: D(1A) dopamine receptor (Homo sapiens) (UniProt P21728)
Test: Antagonist of Human D 1 Dopamine Receptor: qHTS
Settings: HEK293 TREx D1 cells, calcium flux, dopamine EC80; at 10 µM; active compounds read low
In short: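 Using tetracycline-induced force-coupled D1 Hek293 cells and a calcium dye, signals were followed for 180 s after compound, then for 180 s after EC80 dopamine, to detect inhibitors.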
% is scaled to controls: 0 for no effect and ±100 for the full control effect.

D(1A) dopamine receptor (Homo sapiens), sequence (P21728 whole entry, looked up): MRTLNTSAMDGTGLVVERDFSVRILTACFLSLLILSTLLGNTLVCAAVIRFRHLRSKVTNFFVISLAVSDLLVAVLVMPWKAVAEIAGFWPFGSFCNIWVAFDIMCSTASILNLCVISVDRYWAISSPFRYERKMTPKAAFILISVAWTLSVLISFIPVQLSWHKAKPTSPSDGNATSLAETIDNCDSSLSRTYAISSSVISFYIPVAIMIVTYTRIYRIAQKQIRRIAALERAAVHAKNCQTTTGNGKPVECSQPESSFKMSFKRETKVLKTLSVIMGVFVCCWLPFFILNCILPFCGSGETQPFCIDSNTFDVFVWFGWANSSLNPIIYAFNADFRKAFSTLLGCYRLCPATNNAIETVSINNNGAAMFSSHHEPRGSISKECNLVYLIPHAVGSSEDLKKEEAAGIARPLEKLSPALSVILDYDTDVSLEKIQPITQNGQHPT

Activity change, negative = inhibition, inactive:
O=C(NCCOc1cccnc1)c1ccc(OC2CCN(Cc3ccccn3)CC2)cc1 -0.574%
CN1CN(C)c2ccc([N+](=O)[O-])c3cccc1c23 1.14%
Cc1cc(C)cc(NC(=O)Cn2nc(N3CCN(c4ccccc4)CC3)ccc2=O)c1 25.5%
COc1ccc2cc(CNc3ccc(OC)c(OC)c3)c(=O)n(CC(=O)Nc3ccccc3F)c2c1 -14.2%
Cc1ccc(CNS(=O)(=O)c2ccc(C(=O)N(C)C)s2)cc1 5.34%
CCC(C(=O)N1CCN(S(=O)(=O)c2sc(C(=O)O)c(C)c2C(=O)O)CC1)c1ccccc1 (stereo unspecified) -4.86%
CC(=O)c1ccc(NC(=O)CCc2nc(-c3ccc(C)cc3)no2)cc1 6.08%
CCc1ccc(Oc2coc3cc(O)ccc3c2=O)cc1 -2.88%
CSc1ncc(Cl)c(C(=O)Nc2ccc(S(=O)(=O)N3CCCC(C)C3)cc2)n1 (stereo unspecified) -5.19%
COc1cc(NC(=S)NCc2ccco2)c(OC)cc1Cl -9.33%
O=C(NC1CCCCC1)c1ccc2c(c1)N(Cc1ccc(Cl)cc1)C(=O)c1ccccc1S2=O (stereo unspecified) -15.6%
COc1cc(C(=S)N2CCOCC2)cc(OC)c1OC(=O)c1ccc([N+](=O)[O-])cc1[N+](=O)[O-] -16.4%
CCN1CCN(CCCNC(=O)c2cnn(-c3ccc(C)cc3C)c2C2CCN(C(=O)OC(C)(C)C)CC2)CC1 6.05%
Clc1cc(-c2ccc(/C=N/n3cnnc3)o2)ccc1Br -8.28%
CCc1ccc(NC(=O)CCCc2nnc3n(CCCOC)c(=O)c4sccc4n23)cc1 -2.77%
Cc1ccc(-n2ncc(C(=O)N(C)Cc3ccccc3)c2-n2cccc2)cc1 -9.92%
CCOc1ccccc1CNC(=O)c1ccc(-n2c(C)cc3c2CCC(C)C3)cc1 (stereo unspecified) 6.61%
COc1cc2[nH]c(=O)n(Cc3ccc(C(=O)NCc4ccc(C)cc4)cc3)c(=O)c2cc1OC 1.6%
COc1cccc(COC(=O)C2CCN(S(=O)(=O)c3cccs3)CC2)c1OC -15.5%
O=C(CSc1ncc(CO)n1Cc1ccc(Cl)cc1)NCc1ccc(F)cc1 -8.7%
Cc1ccc(Cl)cc1N1CCN(C(=O)CN2C(=O)COc3ccc(S(=O)(=O)N4CCOCC4)cc32)CC1 3.53%
O=C(O)CCC(=O)N(Cc1ccccc1)Cc1ccccc1 -11.6%
Cc1ccc2c(c1)N(C(=O)CCC(=O)NCc1ccccc1F)CC(C)O2 (stereo unspecified) -22.7%
COc1ccc(N2CCN(Cc3nc4c(c(=O)[nH]c(=O)n4C)n3Cc3ccc(Cl)cc3)CC2)cc1 -1.05%
O=C(COc1ccc(Cl)cc1)N(Cc1ccco1)Cc1ccco1 -16.4%
CSCCC(NC(=O)c1ccccc1)C(=O)N1CCN(Cc2ccc(Cl)cc2)CC1 (stereo unspecified) 18.2%
CCc1cccc(NC(=O)CN(C)S(=O)(=O)c2ccc3[nH]c4c(c3c2)CCCC4)c1 -15.3%
CCOc1ccccc1CNC(=O)Nc1cn(CC(C)C)c(=O)c2ccccc12 -9.18%
Cc1ccc(-c2nc(Cn3c(=O)cc(-c4ccccc4)c4c(C)nn(C)c43)c(C)o2)cc1 12%
Cc1cccc(C)c1NC(=O)c1ccc(CN2CCc3ccccc3C2)cc1 -14.8%
Cn1ccc2cc(S(=O)(=O)N3CCCC(C(=O)NCc4ccccc4F)C3)ccc21 (stereo unspecified) -17.1%
COc1cc(NC(=O)Cn2c(=O)n(Cc3ccco3)c(=O)c3oc4ccccc4c32)cc(OC)c1 8.05%
COc1ccc(F)cc1S(=O)(=O)NCC(c1ccc2c(c1)OCO2)N1CCN(C)CC1 (stereo unspecified) -2.95%
O=C(CC1Oc2ccccc2NC1=O)NCc1ccc(F)cc1 (stereo unspecified) -2.49%
CC(=O)Nc1ccc(S(=O)(=O)N2CCCC2C(=O)O)cc1 (stereo unspecified) 2.28%
Cc1ccc(-n2nnnc2CNC(=O)c2ccccc2C)cc1C -3.19%
Cc1nc2ccc(S(=O)(=O)NC(C(=O)NCc3ccccc3Cl)C(C)C)cc2s1 (stereo unspecified) 18.5%
Cc1ccc(Cc2nc3ccccc3nc2SCC(=O)Nc2cccc(C(F)(F)F)c2)cc1 -11.6%
Cc1cc2c(cc3c(SCc4cccc(Cl)c4)nnc(C)n32)o1 -2.95%
Cc1ccc(Cl)cc1N(C)C(=O)Cn1nc(Cc2cccnc2)c2ccccc2c1=O 10.4%
Cc1nc(NNC(=O)c2ccccc2)cc(-c2ccccc2)n1 -10.3%
COc1ccc(-c2ccc(=O)n(CC(=O)Nc3ccc(Br)cc3F)n2)cc1 27.5%
CCOC(=O)c1ccc(NC(=O)C2CC(=O)N(c3ccc4c(c3)OCCO4)C2)cc1 (stereo unspecified) 6.91%
Cn1c(=O)c2c(nc(SCC(=O)Nc3ccc(F)cc3)n2Cc2ccccc2)n(C)c1=O 6.42%
Cc1ccc(NC(=O)c2nc(S(=O)(=O)Cc3cccc(C)c3)ncc2Cl)cc1 -29.3%
COc1ccc(OC)c(NC(=O)/C=C/c2ccc(C)o2)c1 -17.2%
CCOC(=O)c1ccc(NC(=O)CC2C(=O)N(c3cccc(OC)c3)C(=O)N2C2CCCCC2)cc1 (stereo unspecified) -8.12%
COc1ccc(NS(=O)(=O)c2ccc(N3CCN(CCO)CC3)c([N+](=O)[O-])c2)cc1 -20.8%
CCOc1cccc(OCCCOc2cccc3cccnc23)c1 7.73%
COc1cn(CC(=O)Nc2cccc(C)c2C)c(CN2CCCCC2)cc1=O -18.9%
CC(C)(C)NC(=O)CSc1nnc(NC(=O)CCc2ccccc2)s1 -22.4%
O=C(NCc1ccncc1)c1cccc(NS(=O)(=O)c2ccc(F)c(F)c2)c1 -6.23%
COc1ccc(C2C(=O)N(C3CCCCCC3)CC(=O)N2CCc2ccc(Cl)cc2)cc1OC (stereo unspecified) 6.57%
CC(C)(C)NC(=O)NC(=O)COC(=O)Cc1c(F)cccc1Cl -21%
O=C(NC1CCCCC1)c1ccc(CNc2c(N3CCOCC3)c(=O)c2=O)cc1 11.4%
CNS(=O)(=O)c1cccc(C(=O)NCC2CCCCC2)c1 15.5%
O=C(Oc1ccc(C(=S)N2CCOCC2)cc1)c1ccc(F)cc1 -12.9%
CCOC(=O)C1=C(CCc2ccccc2)NC(=O)NC1c1ccc2ccccc2c1 (stereo unspecified) 13.1%
COc1ccccc1NC(=O)CCC(=O)N1CC(C)Oc2ccc(C)cc21 (stereo unspecified) 7.34% and 2.65%
Cc1ccc2oc(C(=O)Nc3ccc(S(=O)(=O)N4CCCCCC4)cc3)cc(=O)c2c1 -13.8%
Cc1ccccc1NC(=O)Cn1c(=O)n(CC2CCC(C(=O)NCCc3ccccc3)CC2)c(=O)c2ccccc21 (stereo unspecified) -13.6%
CCCNC(=O)C(CC)n1nc(CC)n2c(cc3oc(C)cc32)c1=O (stereo unspecified) 5.42%
COc1ccc(NC(=O)NCc2ccc3c(c2)OCO3)c(OC)c1 2.8%
COc1ccc(CCNc2ncnc3nc[nH]c23)cc1OC -23.9%
CCCCOc1ccc(Cn2c(=O)oc3ccc(C)cc32)cc1OC -3.29%
O=C(NC1(C(F)(F)F)N=C(c2ccccc2)N(C2CCCCC2)C1=O)c1ccccc1F (stereo unspecified) -5.87%
Cc1ccc(C)c(Cn2c(C)c(CNCc3ccc(F)cc3)c(C(=O)O)c2C)c1 -10.2%

Activity change, negative = inhibition, active:
Nn1c(SCC(=O)NC(=O)NC2CCCC2)nnc1-c1ccccc1F -31.8%
Cc1nc2c(-c3ccc(F)cc3)c(C)nn2c(C)c1CCC(=O)NCc1ccco1 -61.2%
Cn1nnnc1SCC(=O)Nc1ccccc1C(=O)NC1CC1 -31.5%
CCOCC(=O)NCc1ccc2c(c1)cc(C)n2C -38.5%
CCc1ccccc1OCCSc1nc(-c2cccs2)nc2cc(=O)[nH]n12 -43.9%
COc1ccccc1OCCNCC(O)COc1cccc2[nH]c3ccccc3c12 (stereo unspecified) -58.7% and -69%
COc1cccc(C2=CC(=O)C[C@H](c3ccc(OC)c(OC)c3)C2)c1 -42.8%
O=[N+]([O-])/C=C/c1ccc2c(ccn2Cc2ccccc2)c1 -37.9%
Cc1ccc(NC(=O)C(Cc2ccccc2)NS(=O)(=O)c2ccc3c(c2)oc(=O)n3C)cc1C (stereo unspecified) -42.8%
O=C(CC(O)(C(F)(F)F)C(F)(F)F)Nc1ccc(Cl)c(Cl)c1 -45.8%
O=S1(=O)CCC(NC(=S)SCc2ccccc2Br)C1 (stereo unspecified) -63%
Cn1nnc(NC(=O)CSc2ncn[nH]2)n1 -31.7%
CN(C)c1ccc(-n2cccc2/C=C2/SC(=Nc3ccc(F)cc3)NC2=O)cc1 -42.9%
COc1ccc(S(=O)(=O)N2CCOCC2)c(C)c1C -50.9%
CN(C)S(=O)(=O)N1CCN(c2ccc([N+](=O)[O-])cc2)CC1 -43%
COc1ccc(CNS(=O)(=O)c2cc(-c3cc(C)no3)ccc2C(C)C)cc1 -31%
CN(CC(=O)NCCc1ccccn1)S(=O)(=O)c1ccc(Cl)cc1 -32.4%
S=C(NCc1ccco1)NCc1ccccc1Cl -32.9%
Cc1ccc2nc(-c3ccc(SCC(=O)Nc4cc(C)on4)nc3)[nH]c2c1 -40.5%

From PubChem BioAssay AID504652 (National Center for Advancing Translational Sciences (NCATS), 2011)
